Unmarked numbers belong to inactive results.

This test relates to Pseudomonas aeruginosa PA14 dppA1-A5 penta mutant + pBBR5.DppA1 (PA14_58350). Briefly: respiration area under curve with compound as sole nitrogen source, 24 h (OmniLog AUC (arbitrary units)); higher = more respiration / better utilisation as nitrogen source, active = 2000 or more. The method, then:
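Biolog Phenotype MicroArray plates PM6-PM8: each di/tripeptide is the sole nitrogen source. Tetrazolium reduction was read in the OmniLog for 24 h at 37°C and summarised as area under the respiration curve (arbitrary units). Values below 2000 count as no respiration. Strain is the SBP penta mutant complemented with DppA1 on a plasmid under its native promoter. Lys/His/Cys peptides are excluded.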
Consider `C[C@@H](O)[C@H](N)C(=O)N[C@@H](CC(=O)O)C(=O)O` (plate: PM8), for which the “respiration area under curve” value was 3640 (active).

Consider `CC(C)C[C@H](NC(=O)[C@@H](N)CO)C(=O)O` (plate: PM7), for which the “respiration area under curve” value is 6240 (active).

Regarding `C[C@H](N)C(=O)N[C@@H](CCCN=C(N)N)C(=O)O` (plate: PM6), the “respiration area under curve” value was 9300 (active).

As for `N[C@@H](Cc1ccccc1)C(=O)N[C@@H](Cc1ccc(O)cc1)C(=O)O` (plate: PM8), the “respiration area under curve” value is 2050 (active).

Consider `NC(N)=NCCC[C@H](N)C(=O)N[C@@H](CO)C(=O)O` (plate: PM6), for which the “respiration area under curve” value was 7830 (active).

Regarding `NCC(=O)N[C@@H](CO)C(=O)O` (plate: PM6), the “respiration area under curve” value is 6080 (active).

With `CSCC[C@H](N)C(=O)N[C@@H](CCC(=O)O)C(=O)O` (plate: PM7), the “respiration area under curve” value is 1490.

For `CSCC[C@H](NC(=O)[C@@H](N)CO)C(=O)O` (plate: PM7), the “respiration area under curve” value is 2590 (active).

As for `CC[C@H](C)[C@H](N)C(=O)N[C@H](C(=O)O)[C@@H](C)CC` (plate: PM6), the “respiration area under curve” value was 1010.

As to `C[C@H](N)C(=O)N1CCC[C@H]1C(=O)O` (plate: PM6), the “respiration area under curve” value is 10700 (active).

Take `CSCC[C@H](N)C(=O)N1CCC[C@H]1C(=O)O` (plate: PM7): the “respiration area under curve” value is 8590 (active).

Regarding `NC(N)=NCCC[C@H](N)C(=O)N[C@@H](Cc1ccc(O)cc1)C(=O)O` (plate: PM6), the “respiration area under curve” value is 8490 (active).

For the molecule `CSCC[C@H](N)C(=O)N[C@H](C(=O)O)[C@@H](C)O` (plate: PM8), the “respiration area under curve” value is 1950.

Regarding `N[C@@H](CO)C(=O)N[C@@H](Cc1ccc(O)cc1)C(=O)O` (plate: PM7), the “respiration area under curve” value was 5300 (active).

Take `N[C@@H](Cc1ccccc1)C(=O)NCC(=O)O` (plate: PM7): the “respiration area under curve” value was 6420 (active).

As for `CC[C@H](C)[C@H](N)C(=O)N[C@@H](CCSC)C(=O)O` (plate: PM6), the “respiration area under curve” value is 289.

`O=C(O)[C@H](Cc1c[nH]c2ccccc12)NC(=O)[C@@H]1CCCN1` (plate: PM8): the “respiration area under curve” value is 1320.

As for `CC(C)[C@H](N)C(=O)N[C@@H](CCCN=C(N)N)C(=O)O` (plate: PM7), the “respiration area under curve” value was 12100 (active).

For `N[C@@H](CCC(=O)O)C(=O)N[C@@H](CC(=O)O)C(=O)O` (plate: PM6), the “respiration area under curve” value was 19.3.

`CC(C)C[C@H](NC(=O)[C@@H](N)CC(=O)O)C(=O)O` (plate: PM6): the “respiration area under curve” value is 984.

As to `CC(C)[C@H](NC(=O)[C@@H](N)Cc1c[nH]c2ccccc12)C(=O)O` (plate: PM8), the “respiration area under curve” value is 1060.

Turning to `NCC(=O)N[C@@H](CC(N)=O)C(=O)O` (plate: PM8), the “respiration area under curve” value is 14300 (active).

Regarding `N[C@@H](Cc1ccccc1)C(=O)N[C@@H](CO)C(=O)O` (plate: PM7), the “respiration area under curve” value is 6540 (active).

Regarding `NC(=O)CC[C@H](NC(=O)[C@@H](N)CCC(N)=O)C(=O)O` (plate: PM6), the “respiration area under curve” value is 6630 (active).

As to `N[C@@H](CCC(=O)O)C(=O)N[C@@H](Cc1c[nH]c2ccccc12)C(=O)O` (plate: PM6), the “respiration area under curve” value is 1820.

`CC(C)C[C@H](NC(=O)[C@H](CC(C)C)NC(=O)[C@@H](N)CC(C)C)C(=O)O` (plate: PM8): the “respiration area under curve” value is 3090 (active).

Turning to `CC(C)[C@H](N)C(=O)N[C@@H](CC(=O)O)C(=O)O` (plate: PM7), the “respiration area under curve” value is 6440 (active).

As to `C[C@H](NC(=O)[C@@H](N)CO)C(=O)O` (plate: PM7), the “respiration area under curve” value was 9020 (active).

In the case of `CC(C)[C@H](N)C(=O)N[C@@H](CCC(N)=O)C(=O)O` (plate: PM8), the “respiration area under curve” value was 7140 (active).

`CC(C)[C@H](NC(=O)[C@@H](N)CCCN=C(N)N)C(=O)O` (plate: PM6): the “respiration area under curve” value was 7530 (active).

Regarding `CC(C)C[C@@H](N)C(=O)N[C@@H](Cc1ccc(O)cc1)C(=O)O` (plate: PM8), the “respiration area under curve” value is 21.2.

Regarding `C[C@H](NC(=O)CCN)C(=O)O` (plate: PM8), the “respiration area under curve” value was 4280 (active).

In the case of `CC(C)C[C@H](N)C(=O)N[C@@H](Cc1ccccc1)C(=O)O` (plate: PM6), the “respiration area under curve” value is 4550 (active).

Regarding `N[C@@H](CO)C(=O)NCC(=O)O` (plate: PM7), the “respiration area under curve” value was 6260 (active).

For the molecule `CSCC[C@H](N)C(=O)N[C@@H](Cc1ccccc1)C(=O)O` (plate: PM7), the “respiration area under curve” value is 680.

For the molecule `NC(=O)CC[C@H](NC(=O)[C@@H](N)CCCN=C(N)N)C(=O)O` (plate: PM6), the “respiration area under curve” value is 8870 (active).

As to `C[C@H](N)C(=O)NCC(=O)O` (plate: PM6), the “respiration area under curve” value is 6240 (active).

For `N[C@@H](Cc1ccccc1)C(=O)NCC(=O)NCC(=O)O` (plate: PM8), the “respiration area under curve” value was 7350 (active).

Regarding `C[C@H](NC(=O)CNC(=O)CN)C(=O)O` (plate: PM8), the “respiration area under curve” value is 4350 (active).

Regarding `CC(C)[C@H](N)C(=O)N[C@@H](C)C(=O)O` (plate: PM8), the “respiration area under curve” value was 4740 (active).
